From article PMC5540273 (PLoS ONE, 2017)
Where “and” joins values, the source holds several entries; their conditions need not be identical. Equal entries are not always repeated. Where two headings read alike, the source gives them in different places.

Tests used:
YANK3 = test system: T1, YANK3; settings: concentration: 1 μM, replicates: in singlicate, n = 1
T1 construct: gene STK32C

YES = test system: T2, YES; settings: concentration: 1 μM, replicates: in singlicate, n = 1
T2 construct: gene YES1

YSK1 = test system: T3, YSK1; settings: concentration: 1 μM, replicates: in singlicate, n = 1
T3 construct: gene STK25

YSK4 = test system: T4, YSK4; settings: concentration: 1 μM, replicates: in singlicate, n = 1
T4 construct: gene MAP3K19

ZAK = settings: concentration: 1 μM, replicates: in singlicate, n = 1
ZAP70 = settings: concentration: 1 μM, replicates: in singlicate, n = 1
p38-alpha = test system: T5, p38-alpha; settings: concentration: 1 μM, replicates: in singlicate; n = 1
T5 construct: gene MAPK14

p38-beta = test system: T6, p38-beta; settings: concentration: 1 μM, replicates: in singlicate; n = 1
T6 construct: gene MAPK11

p38-delta = settings: concentration: 1 μM, replicates: in singlicate, n = 1
p38-gamma = test system: T7, p38-gamma; settings: concentration: 1 μM, replicates: in singlicate, n = 1
T7 construct: gene MAPK12
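Further: KINOMEscan kinase panel screen.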

| Compound | %Inh (YANK3) | %Inh (YES) | %Inh (YSK1) | %Inh (YSK4) | %Inh (ZAK) | %Inh (ZAP70) | %Inh (p38-alpha) | %Inh (p38-beta) | %Inh (p38-delta) | %Inh (p38-gamma) | %Inh (YANK3; 1 µM) | %Inh (YES; 1 µM) | %Inh (YSK1; 1 µM) | %Inh (YSK4; 1 µM) | %Inh (ZAK; 1 µM) | %Inh (ZAP70; 1 µM) | %Inh (p38-delta; 1 µM) | %Inh (p38-gamma; 1 µM) |
| --- | --- | --- | --- | --- | --- | --- | --- | --- | --- | --- | --- | --- | --- | --- | --- | --- | --- | --- |
| O=C(NCCCN1CCOCC1)c1cccc(Nc2nccc(Nc3ccc(Oc4ccccc4)cc3)n2)c1 [GW663929] | 1% | 84% | 22% | 26% | 47% | 6% | 11% | 0% | 18% | 0% |  |  |  |  |  |  |  |  |
| O=C(Nc1n[nH]c2cc(-c3cccc(F)c3)ccc12)C1CC1 [SB-735464] | 0% | 1% | 0% | 82% | 8% | 0% | 1% | 7% | 0% | 15% |  |  |  |  |  |  |  |  |
| O=c1cc(N2CCOCC2)nc2n(Cc3cccc(C(F)(F)F)c3)ccn12 [GSK2297543] | 0% | 9% | 0% | 0% | 8% | 0% | 0% | 0% | 21% | 11% |  |  |  |  |  |  |  |  |
| COc1ccc(Nc2ncc(C#N)c(Nc3ccccc3C(N)=O)n2)cc1N1CCN(C)CC1.Cl [GSK1558669] | 48% | 98.8% | 95.2% | 99.7% | 64% | 98.1% | 0% | 0% | 0% | 32% |  |  |  |  |  |  |  |  |
| COc1cc2c(cc1OC[C@@H](O)CO)ncc1c3ccc(C#N)cc3[nH]c21 | 0% | 0% | 0% | 90% | 1% | 0% | 5% | 15% | 0% | 18% |  |  |  |  |  |  |  |  |
| CSc1ccc(-c2cc3ncnc(SCC(=O)O)c3s2)cc1 | 0% | 0% | 0% | 7% | 0% | 0% | 0% | 0% | 34% | 5% |  |  |  |  |  |  |  |  |
| NS(=O)(=O)c1cccc(-c2ccc3ncc(N4CCOCC4)nc3c2)c1 [GSK1535721] | 1% | 7% | 15% | 89% | 3% | 0% | 9% | 0% | 21% | 0% |  |  |  |  |  |  |  |  |
| CCc1nc(-c2cccc(C)c2)c(-c2ccnc(NCc3ccccc3)c2)s1 | 19% | 0% | 6% | 0% | 11% | 0% | 99.8% | 69% | 0% | 0% |  |  |  |  |  |  |  |  |
| Nc1nccc(-c2c(-c3ccc(F)cc3)ncn2C2CCN(CC(F)(F)F)CC2)n1 [SB-236560] | 0% | 8% | 0% | 0% | 0% | 49% | 96.6% | 11% | 8% | 0% |  |  |  |  |  |  |  |  |
| CCc1ccnc(/C=C/c2n[nH]c3cc(Sc4ccccc4C(=O)NC)ccc23)c1 | 0% | 4% | 0% | 60% | 37% | 20% | 0% | 0% | 7% | 7% |  |  |  |  |  |  |  |  |
| Cc1c(Cn2c(C)nn3c(=O)cc(N4CCOC(C)C4)nc23)cccc1C(F)(F)F (stereo not drawn) [GSK2344444] | 13% | 3% | 0% | 9% | 0% | 0% | 0% | 0% | 17% | 0% |  |  |  |  |  |  |  |  |
| CCCCCc1nc2c(N)ncnc2n1CCCCC [SKF-97255] | 0% | 0% | 12% | 14% | 13% | 13% | 0% | 19% | 0% | 50% |  |  |  |  |  |  |  |  |
| CC(C)(C)n1cnc2c(N)ncnc21 [SKF-97359] | 0% | 27% | 0% | 0% | 0% | 21% | 0% | 0% | 0% | 2% |  |  |  |  |  |  |  |  |
| O=C1NC(=O)C(N2CCc3ccccc32)=C1c1cccc(Cl)c1 [SB-408010] | 17% | 0% | 0% | 0% | 14% | 29% | 7% | 7% | 15% | 0% |  |  |  |  |  |  |  |  |
| O=C(Nc1cccc(-c2nn3ncccc3c2-c2ccnc(Nc3cccc(C(F)(F)F)c3)n2)c1)c1c(F)cccc1F [GSK299495] | 10% | 98.7% | 0% | 33% | 87% | 51% | 43% | 24% | 53% | 13% |  |  |  |  |  |  |  |  |
| NS(=O)(=O)c1cccc(-c2ccc3nccc(-c4cccc(S(N)(=O)=O)c4)c3c2)c1 [GW867253] | 0% | 0% | 0% | 26% | 2% | 12% | 1% | 3% | 0% | 0% |  |  |  |  |  |  |  |  |
| O=C1Cc2cc(Nc3nc(NCc4cccc(S(=O)(=O)C(F)(F)F)c4)ncc3C(F)(F)F)ccc2N1 | 0% | 8% | 10% | 25% | 1% | 9% | 22% | 0% | 15% | 0% |  |  |  |  |  |  |  |  |

| Compound | %Inh (YANK3) | %Inh (YES) | %Inh (YSK1) | %Inh (YSK4) | %Inh (ZAK) | %Inh (ZAP70) | %Inh (p38-alpha) | %Inh (p38-beta) | %Inh (p38-delta) | %Inh (p38-gamma) | %Inh (YANK3; 1 µM) | %Inh (YES; 1 µM) | %Inh (YSK1; 1 µM) | %Inh (YSK4; 1 µM) | %Inh (ZAK; 1 µM) | %Inh (ZAP70; 1 µM) | %Inh (p38-delta; 1 µM) | %Inh (p38-gamma; 1 µM) |
| --- | --- | --- | --- | --- | --- | --- | --- | --- | --- | --- | --- | --- | --- | --- | --- | --- | --- | --- |
| Cc1cccc(-c2nc(-c3ccc(S(C)(=O)=O)cc3)sc2-c2ccncc2)c1 | 23% | 0% | 18% | 9% | 30% | 0% | 92.4% | 0% | 19% | 12% |  |  |  |  |  |  |  |  |
| CNc1ncnc2[nH]ncc12 [SKF-18355] | 0% | 0% | 0% | 46% | 0% | 24% | 6% | 8% | 0% | 0% |  |  |  |  |  |  |  |  |
| CC(=O)Nc1ccc(COc2ccc(Nc3ccnc4cc(-c5ccccn5)ccc34)cc2)cc1.Cl [GW440148] | 0% | 23% | 18% | 18% | 73% | 0% | 28% | 0% | 40% | 0% |  |  |  |  |  |  |  |  |
| Cc1nnc(-c2ccc3ncc(-c4ccc(S(C)=O)cc4)n3c2)o1 (stereo not drawn) | 5% | 0% | 0% | 3% | 0% | 0% | 9% | 1% | 7% | 10% |  |  |  |  |  |  |  |  |
| Cl.Cl.Cl.Fc1ccc(-c2ncn(C3CCNCC3)c2-c2ccnc(Nc3ccccc3)n2)cc1 [SB-238039] |  |  |  |  |  |  | 100% | 100% |  |  | 58% and 48% | 22% and 26% | 10% and 0% | 39% and 0% | 11% and 0% | 12% and 14% | 98.6% and 99.7% | 93.1% and 100% |
| Fc1ccc(-c2nn3c(OCC(F)(F)F)cccc3c2-c2ccncc2)cc1 [GW514784] | 0% | 11% | 17% | 0% | 17% | 0% | 99.9% | 40% | 22% | 1% |  |  |  |  |  |  |  |  |
| Fc1ccc(-c2ncn(CCCN3CCOCC3)c2-c2cccnc2)cc1 [SB-211743] | 0% | 0% | 0% | 22% | 0% | 0% | 0% | 0% | 0% | 48% |  |  |  |  |  |  |  |  |
| COCCNC(=O)c1ccc(-c2cc(C(=O)NC3CC3)cc(F)c2C)cc1 [GW868318] | 22% | 4% | 0% | 33% | 23% | 0% | 100% | 94% | 0% | 29% |  |  |  |  |  |  |  |  |
| COc1cc(Nc2nccc(N3CCC(NC(=O)c4cccc(NC(C)=O)c4)C3)n2)cc(OC)c1OC (stereo not drawn) [GSK1379754] | 0% | 18% | 3% | 19% | 0% | 0% | 0% | 0% | 0% | 0% |  |  |  |  |  |  |  |  |
| O=C(NOCC1CC1)c1ccc(F)c(F)c1Nc1ccc(I)cc1Cl | 0% | 0% | 0% | 0% | 0% | 0% | 0% | 19% | 0% | 0% |  |  |  |  |  |  |  |  |
| Fc1ccc(-c2ncn(CCCN3CCOCC3)c2-c2ccccn2)cc1 [SB-211742] | 0% | 0% | 0% | 0% | 0% | 3% | 2% | 0% | 2% | 23% |  |  |  |  |  |  |  |  |
| C[C@@H](Oc1cc(-n2cnc3ccc(NC(=O)NC(C)(C)C)cc32)sc1C(N)=O)c1ccccc1Cl [GSK346294] | 12% | 3% | 0% | 3% | 0% | 6% | 32% | 0% | 30% | 2% |  |  |  |  |  |  |  |  |
| Cc1nnc(-c2ccc(C)c(-c3ccc(C(=O)Nc4ccc(NS(C)(=O)=O)cc4)cc3)c2)o1 [GW702865] | 17% | 11% | 0% | 0% | 0% | 15% | 99.7% | 70% | 17% | 0% |  |  |  |  |  |  |  |  |
| O=c1cc(N2CCOCC2)nc2n(Cc3cccc(Cl)c3Cl)c(C3CC3)nn12 [GSK2358994] | 0% | 9% | 0% | 0% | 12% | 10% | 0% | 8% | 4% | 23% |  |  |  |  |  |  |  |  |
| Cc1cccc(-c2nc(Nc3ccc4ncsc4c3)c3ccccc3n2)n1 [GW867588] | 29% | 0% | 0% | 11% | 0% | 10% | 0% | 0% | 0% | 0% |  |  |  |  |  |  |  |  |
| Cc1nnc(-c2ccc3occ(-c4ccc(C(C)O)cc4)c3c2)o1 (stereo not drawn) | 0% | 3% | 0% | 19% | 46% | 1% | 10% | 13% | 0% | 1% |  |  |  |  |  |  |  |  |
